For some of these results: Entries with a potency or affinity are not part of this list.
How the values were obtained:
Design in all cases: scale not given: direction of the effect not stated beside the values
[1] = target: Protein translocase subunit SecA (Escherichia coli (strain K12)) (UniProt P10408); test: Assay to Identify E. coli SecA ATPase Inhibitors; assay type: functional; settings: 30 µM
[2] = target: T1, Ubiquitin-activating enzyme e1, putative (Leishmania donovani (strain BPK282A1)) (UniProt E9BSI1); test: Leishmania donovani Ubiquitin Activating Enzyme (LdE1); assay type: functional; settings: 30 µM
T1 sequence (whole entry): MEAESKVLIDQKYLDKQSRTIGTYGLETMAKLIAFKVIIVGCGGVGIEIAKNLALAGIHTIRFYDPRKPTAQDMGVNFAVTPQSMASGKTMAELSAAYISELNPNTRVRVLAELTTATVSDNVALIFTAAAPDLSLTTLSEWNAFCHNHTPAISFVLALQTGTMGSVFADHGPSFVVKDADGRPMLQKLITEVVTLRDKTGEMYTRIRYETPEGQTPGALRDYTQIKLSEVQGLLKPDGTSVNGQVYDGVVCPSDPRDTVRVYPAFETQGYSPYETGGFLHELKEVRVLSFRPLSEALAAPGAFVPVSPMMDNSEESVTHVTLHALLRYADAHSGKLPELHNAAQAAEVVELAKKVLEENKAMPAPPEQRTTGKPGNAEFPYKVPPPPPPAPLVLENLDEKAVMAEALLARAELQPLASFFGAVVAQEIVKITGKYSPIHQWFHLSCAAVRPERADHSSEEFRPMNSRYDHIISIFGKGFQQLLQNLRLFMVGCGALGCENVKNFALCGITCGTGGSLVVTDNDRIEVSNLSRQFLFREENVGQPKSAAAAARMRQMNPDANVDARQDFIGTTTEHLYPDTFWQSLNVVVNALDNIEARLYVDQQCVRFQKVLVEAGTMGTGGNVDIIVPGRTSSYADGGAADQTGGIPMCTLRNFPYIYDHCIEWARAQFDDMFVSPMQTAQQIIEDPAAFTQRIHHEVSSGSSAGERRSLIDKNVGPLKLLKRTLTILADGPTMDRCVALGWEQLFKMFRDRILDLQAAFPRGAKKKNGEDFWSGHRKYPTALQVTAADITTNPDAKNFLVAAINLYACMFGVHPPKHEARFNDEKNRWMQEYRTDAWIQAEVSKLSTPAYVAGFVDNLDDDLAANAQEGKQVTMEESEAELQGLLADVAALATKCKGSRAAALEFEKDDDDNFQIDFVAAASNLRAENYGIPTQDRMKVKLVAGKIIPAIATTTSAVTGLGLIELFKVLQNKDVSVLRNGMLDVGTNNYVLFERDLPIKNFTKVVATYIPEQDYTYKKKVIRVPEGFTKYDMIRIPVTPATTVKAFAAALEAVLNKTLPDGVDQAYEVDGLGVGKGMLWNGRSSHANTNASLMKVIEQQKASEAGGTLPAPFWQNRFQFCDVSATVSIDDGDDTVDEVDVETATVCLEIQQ

[3] = target: AMP-activated protein kinase, AMPK (Homo sapiens) (UniProt P54646+O43741+P54619+Q9UGJ0+Q9Y478+Q13131+Q9UGI9); test: AMP-dependent Kinase enzyme assay. An in vitro enzyme assay that detects ADP turnover that is directly proportional to AMPK activity. This uses naive AMPK that is activated during the assay with MK-8722; assay type: functional; settings: 30 µM
[4] = target: Sialic acid-binding Ig-like lectin 9 (Homo sapiens) (UniProt Q9Y336); test: Hs-Siglec9 ALPHAscreen SOP 20170721; settings: 10 µM
Chain of Sialic acid-binding Ig-like lectin 9 (Homo sapiens) (Q9Y336 whole entry): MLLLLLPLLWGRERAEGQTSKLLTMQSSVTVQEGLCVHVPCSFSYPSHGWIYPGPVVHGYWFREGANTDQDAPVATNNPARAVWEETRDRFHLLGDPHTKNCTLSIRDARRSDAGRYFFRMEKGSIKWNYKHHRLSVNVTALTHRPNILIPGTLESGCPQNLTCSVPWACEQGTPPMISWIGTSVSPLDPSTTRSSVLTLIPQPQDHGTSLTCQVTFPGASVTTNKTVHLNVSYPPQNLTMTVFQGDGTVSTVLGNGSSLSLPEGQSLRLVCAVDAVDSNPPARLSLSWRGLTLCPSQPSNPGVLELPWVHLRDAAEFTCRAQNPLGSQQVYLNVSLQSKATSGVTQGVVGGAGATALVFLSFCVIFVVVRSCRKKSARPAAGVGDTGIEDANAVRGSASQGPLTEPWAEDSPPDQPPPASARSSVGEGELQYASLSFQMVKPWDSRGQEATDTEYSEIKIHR

[5] = tested on: Trypanosoma cruzi; test: Trypanosoma cruzi phosphomannomutase and mannose-1-phosphate guanylyltransferase assay; assay type: functional; settings: 10 µM
[6] = target: T2, Arginase-2, mitochondrial (Homo sapiens) (UniProt P78540); test: in vitro enzyme assay to detect the production of urea directly proportional to the activity of Arginase II; assay type: functional; settings: 33.3 µM; further: in the data most compounds retested in dose-response had high values
T2 sequence (whole entry): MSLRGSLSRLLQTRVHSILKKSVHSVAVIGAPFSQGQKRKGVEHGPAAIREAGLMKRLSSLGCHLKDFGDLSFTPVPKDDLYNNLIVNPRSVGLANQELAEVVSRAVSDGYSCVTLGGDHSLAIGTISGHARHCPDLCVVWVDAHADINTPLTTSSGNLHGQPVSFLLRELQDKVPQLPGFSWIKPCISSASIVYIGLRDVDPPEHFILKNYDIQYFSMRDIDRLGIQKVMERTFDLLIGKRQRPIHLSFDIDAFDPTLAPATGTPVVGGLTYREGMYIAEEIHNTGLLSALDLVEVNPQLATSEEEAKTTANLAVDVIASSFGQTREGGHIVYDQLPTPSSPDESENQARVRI

[7] = target: T3, Proteasome subunit beta (Trypanosoma cruzi) (UniProt O96673); test: Trypanosoma cruzi proteasome chymotrypsin-like activity (TcProtChymo) assay.; further: in the data most compounds retested in dose-response had high values; assay type: functional; settings: 9.37 µM
T3 sequence (whole entry): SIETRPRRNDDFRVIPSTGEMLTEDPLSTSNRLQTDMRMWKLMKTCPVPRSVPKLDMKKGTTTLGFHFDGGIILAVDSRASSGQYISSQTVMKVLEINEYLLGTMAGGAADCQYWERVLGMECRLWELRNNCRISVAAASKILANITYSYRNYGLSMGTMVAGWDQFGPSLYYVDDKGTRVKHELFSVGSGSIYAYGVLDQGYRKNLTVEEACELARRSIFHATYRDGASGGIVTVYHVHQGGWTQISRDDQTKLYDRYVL

[8] = species on record: Homo sapiens; test: To identify inhibition of the IFN signalling (Jak-Stat) pathway via expression of an eGFP reporter gene under the control of an IFN-stimulated response element (ISRE) containing MxA promoter.; assay type: functional; settings: 30 µM
[9] = target: T4, Tyrosyl-tRNA synthetase, putative (Trypanosoma cruzi (strain CL Brener)) (UniProt Q4DSP6); test: Trypanosoma cruzi tyrosyl tRNA synthetase (TcYRS) _High Tyrosine SOP; assay type: functional; settings: 30 µM; further: in the data most compounds retested in dose-response had high values
T4 sequence (whole entry): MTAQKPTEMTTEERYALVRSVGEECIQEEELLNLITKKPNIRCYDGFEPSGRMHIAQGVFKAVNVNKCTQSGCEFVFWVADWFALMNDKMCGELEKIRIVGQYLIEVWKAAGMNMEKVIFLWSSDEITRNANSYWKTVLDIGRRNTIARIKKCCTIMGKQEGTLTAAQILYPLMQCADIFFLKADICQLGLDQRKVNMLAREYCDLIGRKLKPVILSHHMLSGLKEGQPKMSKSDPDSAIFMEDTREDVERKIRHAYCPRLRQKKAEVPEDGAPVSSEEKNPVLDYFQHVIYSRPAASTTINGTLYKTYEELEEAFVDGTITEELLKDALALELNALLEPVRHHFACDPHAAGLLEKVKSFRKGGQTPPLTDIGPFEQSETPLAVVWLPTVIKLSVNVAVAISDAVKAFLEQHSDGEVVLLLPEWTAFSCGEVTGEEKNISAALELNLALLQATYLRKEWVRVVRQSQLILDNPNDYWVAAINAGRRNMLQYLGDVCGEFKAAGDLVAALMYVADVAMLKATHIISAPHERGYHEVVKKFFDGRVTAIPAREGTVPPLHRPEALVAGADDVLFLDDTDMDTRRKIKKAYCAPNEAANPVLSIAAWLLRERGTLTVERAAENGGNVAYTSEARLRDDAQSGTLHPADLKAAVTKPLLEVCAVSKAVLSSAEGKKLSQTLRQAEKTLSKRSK

[10] = target: T4, Tyrosyl-tRNA synthetase, putative (Trypanosoma cruzi (strain CL Brener)); test: Trypanosoma cruzi tyrosyl tRNA synthetase (TcYRS) SOP; assay type: functional; settings: 30 µM
[11] = target: Chromo domain-containing protein 1 (Saccharomyces cerevisiae (strain ATCC 204508 / S288c) (Baker's yeast)) (UniProt P32657); test: ScCHD-1 Enzyme Inhibition Assay; assay type: functional; settings: 30 µM; further: in the data most compounds retested in dose-response had high values
Chain of Chromo domain-containing protein 1 (Saccharomyces cerevisiae (strain ATCC 204508 / S288c) (Baker's yeast)) (P32657 whole entry, the tested form may be a part): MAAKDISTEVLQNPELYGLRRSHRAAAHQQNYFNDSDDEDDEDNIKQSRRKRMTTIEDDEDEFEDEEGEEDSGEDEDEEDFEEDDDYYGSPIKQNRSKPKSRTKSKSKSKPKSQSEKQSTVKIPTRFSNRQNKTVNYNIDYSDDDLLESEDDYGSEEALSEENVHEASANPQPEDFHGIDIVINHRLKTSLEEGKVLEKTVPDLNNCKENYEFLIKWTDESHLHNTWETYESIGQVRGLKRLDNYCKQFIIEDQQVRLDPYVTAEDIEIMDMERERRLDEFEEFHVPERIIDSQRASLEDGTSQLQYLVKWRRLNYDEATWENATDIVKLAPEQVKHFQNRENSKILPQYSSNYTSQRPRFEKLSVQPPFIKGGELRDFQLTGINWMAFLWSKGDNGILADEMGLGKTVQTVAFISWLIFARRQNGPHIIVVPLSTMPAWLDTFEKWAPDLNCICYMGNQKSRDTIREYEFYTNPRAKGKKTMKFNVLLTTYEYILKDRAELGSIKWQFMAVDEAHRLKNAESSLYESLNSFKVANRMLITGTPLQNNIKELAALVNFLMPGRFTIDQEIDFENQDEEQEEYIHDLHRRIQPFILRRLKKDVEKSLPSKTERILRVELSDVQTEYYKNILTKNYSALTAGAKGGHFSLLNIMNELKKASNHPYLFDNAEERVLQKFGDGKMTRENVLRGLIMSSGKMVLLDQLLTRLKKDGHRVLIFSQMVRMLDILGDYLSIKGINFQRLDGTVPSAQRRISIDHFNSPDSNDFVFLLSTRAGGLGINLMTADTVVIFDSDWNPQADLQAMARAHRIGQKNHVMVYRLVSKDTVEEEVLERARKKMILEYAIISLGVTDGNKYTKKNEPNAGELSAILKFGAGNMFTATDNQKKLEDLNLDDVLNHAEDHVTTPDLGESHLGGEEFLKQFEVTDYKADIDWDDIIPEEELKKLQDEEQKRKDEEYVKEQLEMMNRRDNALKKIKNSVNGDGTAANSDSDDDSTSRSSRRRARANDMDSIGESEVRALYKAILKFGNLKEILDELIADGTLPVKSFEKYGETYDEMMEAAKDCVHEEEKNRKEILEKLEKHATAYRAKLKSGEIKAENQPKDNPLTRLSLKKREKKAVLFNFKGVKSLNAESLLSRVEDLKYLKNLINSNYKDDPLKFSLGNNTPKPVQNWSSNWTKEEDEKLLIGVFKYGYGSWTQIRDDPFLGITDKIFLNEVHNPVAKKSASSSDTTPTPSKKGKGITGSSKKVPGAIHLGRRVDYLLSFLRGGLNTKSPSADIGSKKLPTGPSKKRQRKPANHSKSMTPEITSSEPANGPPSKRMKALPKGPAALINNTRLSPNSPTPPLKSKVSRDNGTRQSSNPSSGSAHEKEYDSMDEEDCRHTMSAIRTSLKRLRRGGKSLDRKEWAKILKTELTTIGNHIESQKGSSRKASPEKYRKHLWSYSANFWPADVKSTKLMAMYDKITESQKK

Chain of Protein translocase subunit SecA (Escherichia coli (strain K12)) (P10408 whole entry): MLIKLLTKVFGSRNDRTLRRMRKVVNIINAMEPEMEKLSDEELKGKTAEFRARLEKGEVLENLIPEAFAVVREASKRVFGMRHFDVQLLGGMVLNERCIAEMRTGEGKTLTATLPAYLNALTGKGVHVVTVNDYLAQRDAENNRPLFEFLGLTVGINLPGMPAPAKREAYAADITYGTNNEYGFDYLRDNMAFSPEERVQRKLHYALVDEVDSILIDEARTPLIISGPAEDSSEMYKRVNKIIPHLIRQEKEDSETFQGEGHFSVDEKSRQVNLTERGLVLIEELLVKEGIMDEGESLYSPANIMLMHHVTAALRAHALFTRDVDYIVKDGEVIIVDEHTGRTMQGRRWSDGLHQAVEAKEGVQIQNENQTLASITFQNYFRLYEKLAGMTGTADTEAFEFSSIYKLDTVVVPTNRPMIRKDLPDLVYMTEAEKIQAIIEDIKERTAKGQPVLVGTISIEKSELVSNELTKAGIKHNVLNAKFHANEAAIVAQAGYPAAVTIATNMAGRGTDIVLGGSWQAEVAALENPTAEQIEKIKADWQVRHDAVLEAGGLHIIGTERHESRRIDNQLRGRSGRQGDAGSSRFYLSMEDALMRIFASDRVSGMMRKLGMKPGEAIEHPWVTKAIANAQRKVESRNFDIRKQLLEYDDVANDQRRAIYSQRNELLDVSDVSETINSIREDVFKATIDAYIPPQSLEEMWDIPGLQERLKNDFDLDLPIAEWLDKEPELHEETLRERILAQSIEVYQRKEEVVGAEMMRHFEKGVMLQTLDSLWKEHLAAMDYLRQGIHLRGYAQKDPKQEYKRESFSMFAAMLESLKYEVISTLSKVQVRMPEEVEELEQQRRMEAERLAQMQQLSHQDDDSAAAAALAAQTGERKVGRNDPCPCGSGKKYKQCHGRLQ

Structure (SMILES)	Percent Effect [1] [%]	Percent Effect [2] [%]	Percent Effect [3] [%]	Percent Effect [4] [%]	Percent Effect [5] [%]	Percent Effect [6] [%]	Percent Effect [7] [%]	Percent Effect [8] [%]	Percent Effect [9] [%]	Percent Effect [10] [%]	Percent Effect [11] [%]
O=C(NCCN1CCCc2ccccc21)c1scnc1Cl	-4.96	2.63	0.379	-2.42	2.52	-0.719	2.96	-9.38	7.39	1.24	3.5
Cc1ccc(-c2csc(N)c2C#N)cc1	-0.493	6.67	-1.04	11.3	-3.34	-4.05	13.1	28	-6.35	-12.8	2.72
O=C(c1ccc(Br)o1)N1CCCC(n2cncn2)C1 (configuration not stated)	-5.45	-1.39	0.96	-6.28	-3.6	-2.21	4.04	7.55	0	2.56	1.43
CCN1CCC(CNC(=O)C2(c3cccc(C)c3)CC2)C1 (configuration not stated)	-2.88	-1.27	6.26	2.04	-7.69	5.81	10.1	13.3	11.5	15.2	-11.4
O=C(Cc1ccccc1F)N1C[C@@H]2COC[C@]2(COc2cccnc2)C1	-2.71	8.11	2.48	0.934	-1.66	10.5	17.5	-1.09	3.24	12.8	-2.39
NC(=O)C(CNC(=O)COCC(F)(F)F)Cc1ccc(F)cc1 (configuration not stated)	-3.66	5.26	9.48	-1.54	0.292	-5.92	13.1	-19.6	2.13	15.6	-4.87
COC1CCN(C(=O)CCc2c(C)nc3ccnn3c2C)CC1	-0.424	5.26	1.13	-0.445	-3.64	5.4	1.95	-10.2	4.43	6.17	5.83
Cc1ccc(CC(=O)N2CCOC(c3nc(C)n[nH]3)C2)cn1 (configuration not stated)	-3.84	20.8	-6.18	28.2	3.79	5.74	5.96	-6.79	6.32	12.8	-3.82
CC(C)c1nnc(NC(=O)NCc2ccnc(N(C)C)c2)s1	0.949	8.86	3.28	-0.716	-2.77	8.39	15.8	30.7	1.04	7.59	-17.6
CC(C)c1noc(C(C)N2CCN(Cc3ccccc3C#N)CC2)n1 (configuration not stated)	-0.614	-2.63	-8.38	2.79	4.58	-2.52	3.81	10.1	-3.45	3.7	2.36
CCn1cnnc1CNC(=O)N1CCN(Cc2ccccc2)CC1	-4.19	26	-4.86	-6.22	6.95	-2.32	12.1	0.217	8.57	30.6	-22.4
Clc1ccccc1CN1CCc2nc(C3CCCCN3)ncc2C1 (configuration not stated)	-3.32	-8	4.19	5.09	8.46	-1.17	5.55	-13.2	5.32	3.85	-2.09
O=C(NCC1CCOCC1)[C@@H]1C[C@@H]2CCN(Cc3ccco3)C[C@H]2O1	-0.876	5.33	-1.12	6.61	-5.02	-54.7	10.1	-10.2	2.08	7.5	-6.48
CCn1cc(N2Cc3nc(N)ncc3C2=O)cn1	-6.38	12	-9.46	-1.51	7.47	-20.6	13.9	2.34	7.41	17.9	-15.1
COc1ccc(NC(=O)N2CCN(c3ncccn3)CC2)cn1	-0.45	8.22	2.23	-2.77	-3.53	3.64	7.63	11.7	4.3	10	-3.82
Cc1noc([C@@]23CCO[C@@H]2CCN(C(=O)C2CCOCC2)C3)n1	-0.432	10.7	2.61	-3.48	-1.54	-51.8	13.2	-1.95	7.29	20	-7.84
CN(C)C(=O)Cc1nc(CN2CCn3c(nnc3C3CC3)C2)cs1	-3.93	16.2	2.91	3.53	2.14	-2.4	10.8	7.25	5.94	15.8	-2.27

From ChEMBL document CHEMBL3988442, “University of Dundee, Small-Polar-MMV Screening Library” (2021)
